Values joined by “and” are separate entries in the source; they are usually repeats but may differ in a detail not shown here. Equal values may be shown once. Active and inactive are the calls of the source.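 The calls were made as follows, unless noted: active = thallium flux through the channel raised or lowered by more than 3 SD from vehicle-only wells, actives on both sides; inactive = the rest.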
How the values were obtained:
[1] = blockers of polyQ-driven CASP3 activation – cell-based (AID 1583); conditions: polyglutamine-induced caspase-3 activation, cell assay; stronger effect = higher value;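 tested at 10 µM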
[2] = yeast 75Q aggregation reduction – 75Q-TubU reporter (AID 1593); conditions: Yeast 75Q polyglutamine aggregation reporter
[3] = blockers of cytochrome c efflux from mitochondria – biochemical, purified mitochondria (AID 1603); conditions: stronger effect = lower value;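 also: mouse liver mitochondria challenged with calcium chloride; signal normalized to the plate average as 100%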
[4] = polyglutamine aggregate formation blockers (AID 1604); conditions: polyglutamine-induced protein aggregation inhibition assay; stronger effect = higher value; tested at 2.5 µM
[5] = glutamate transport activators, MN-1 cells, MN-1 cell line (AID 1612); conditions: MN-1 motor neuron cells, stronger effect = higher value;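 also: tested at 1 µM final; 0% = mean of DMSO vehicle wells on each plate; positive means more glutamate uptake than control and negative means less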
[6] = signal quenchers or enhancers, Cy5 substrate/SSB – biochemical, NIH Clinical Collection, E. coli SSB, artefact control for HCV NS3 helicase inhibitor project (AID 743268; call rule not given here); conditions: Cy5-oligo bound E. coli SSB, fluorescence interference
[7] = tested on: Hepatitis C virus NS3 helicase; test: blockers of NS3h binding to DNA – biochemical, fluorescence polarization, NIH Clinical Collection, primary screen (AID 743270; call rule not given here); conditions: NS3 helicase binding to Cy5-dT15 DNA, stronger effect = higher value, concentration not given here
[8] = target: Single-stranded DNA-binding protein (Escherichia coli (strain K12)) (UniProt P0AGE0); test: SSB-ssDNA binding inhibitors – biochemical, fluorescence polarization, NIH Clinical Collection, counter-screen for HCV NS3 helicase inhibitor project (AID 743271; in the data active = inhibition above about 28%); conditions: E. coli SSB-DNA binding, stronger effect = higher value, concentration not given here
[9] = compounds distorting NS3 helicase fluorescence signal – biochemical, NIH Clinical Collection, artefact control for HCV NS3 helicase inhibitor project (AID 743272; call rule not given here;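 also: HCV NS3 helicase with a Cy5 labelled single stranded DNA probe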); conditions: fluorescence interference counterscreen, HCV NS3 helicase assay; stronger effect = lower value
[10] = galactose survival enhancers in mitochondrial complex I cybrids – cell-based, galactose medium, ATP luminescence, primary screen (AID 1645843;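 active = z-score of at least 1.8 in each of two replicates, scored against plate mean and spread of sample wells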;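 also: positive z means more ATP and so rescue of galactose-driven cybrid death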); conditions: complex I mutant cybrid cells, 72 h, stronger effect = higher value
F380Y/beta4 = test: BK channel mutant inhibitors and activators – cell-based, U2OS BacMam, thallium flux, beta subunits, selectivity assay, profiling panel (AID 1259406); conditions: U2OS BacMam BK variants, at 30 µM;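 also: initial slope of Thallos dye fluorescence rise after thallium is added; log ratio against the mean of 0.3% DMSO vehicle wells on the same plate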
[11] = target: Calcium-activated potassium channel subunit alpha-1 (Homo sapiens) + Leucine-rich repeat-containing protein 26 (Homo sapiens) (UniProt Q12791+Q2I0M4); test: as above; conditions: U2OS BacMam BK variants, F380Y/Slo1WT/gamma1, at 30 µM
R275C = test: as above; conditions: U2OS BacMam BK variants, at 30 µM
R275C/beta1 = test: as above; conditions: U2OS BacMam BK variants, at 30 µM
R275C/beta2Delta = test: as above; conditions: U2OS BacMam BK variants, at 30 µM
R275C/beta4 = test: as above; conditions: U2OS BacMam BK variants, at 30 µM
R275C/Slo1WT/beta2 = test: as above; conditions: U2OS BacMam BK variants, at 30 µM

Chain of Calcium-activated potassium channel subunit alpha-1 (Homo sapiens) + Leucine-rich repeat-containing protein 26 (Homo sapiens) (Q2I0M4 whole entry, looked up, one chain of several): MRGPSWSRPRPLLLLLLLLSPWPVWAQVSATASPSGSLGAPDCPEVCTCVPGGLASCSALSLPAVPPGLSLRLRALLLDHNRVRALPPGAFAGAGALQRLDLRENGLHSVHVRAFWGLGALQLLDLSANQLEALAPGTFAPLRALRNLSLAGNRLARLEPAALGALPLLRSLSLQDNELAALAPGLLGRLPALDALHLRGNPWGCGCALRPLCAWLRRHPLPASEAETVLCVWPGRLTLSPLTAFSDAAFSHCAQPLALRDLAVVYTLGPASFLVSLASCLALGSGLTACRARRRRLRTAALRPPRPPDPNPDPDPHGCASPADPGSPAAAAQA

SMILES | inhibition [1] [%] | score [2] | cytochrome c release ratio [3] | inhibition of aggregation [4] [%] | glutamate uptake change [5] [%] | fluorescence ratio [6] | inhibition [7] | inhibition [8] | fluorescence ratio [9] | z-score [10] | log fold change Tl+ flux (F380Y/beta4) | log fold change Tl+ flux [11] | log fold change Tl+ flux (R275C) | log fold change Tl+ flux (R275C/beta1) | log fold change Tl+ flux (R275C/beta2Delta) | log fold change Tl+ flux (R275C/beta4) | log fold change Tl+ flux (R275C/Slo1WT/beta2)
CC(=O)CC(c1ccccc1)c1c(O)c2ccccc2oc1=O (stereo unspecified) | 17 | 0.72 | 1.4 | 68.5 | -2.55 | 1 (inactive) | -2.27% (inactive) | -3.53% (inactive) | 0.99 (inactive) | 2.31 (active) | 0.0212 (inactive) | -0.00524 (inactive) | 0.00879 (inactive) | -0.0262 (inactive) | 0.0436 (inactive) | -0.00201 (inactive) | 0.0306 (inactive)
NS(=O)(=O)c1cc2c(cc1Cl)NCNS2(=O)=O | -3.39 | 1.21 | 1.08 | 3.17 | 8.53 | 0.125 (active) | -5% (inactive) | -3.53% (inactive) | 1 (inactive) | 0.29 (inactive) and 0.995 (inactive) | -0.0186 (inactive) | -0.0022 (inactive) | -0.00411 (inactive) | 0.0065 (inactive) | -0.0287 (inactive) | 0.00368 (inactive) | 0.0144 (inactive)
O=C(O)c1cccnc1 | 1.52 | 1.31 | 0.86 | 67.8 | -8.8 | 1.05 (inactive) |  |  | 0.99 (inactive) | 0.63 (inactive) | 0.0275 (inactive) | -4.3e-05 (inactive) | 0.0183 (inactive) | -0.00198 (inactive) | 0.0288 (inactive) | 0.0274 (inactive) | -0.00368 (inactive)
NC(=O)c1cnccn1 | -0.34 | 1.27 | 1.22 | 69.8 | 25.2 | 0.1 (active) | -4.09% (inactive) | -2.76% (inactive) | 0.96 (inactive) | 0.985 (inactive) and -0.015 (inactive) | 0.0145 (inactive) | -0.0208 (inactive) | -0.0218 (inactive) | 0.0553 (inactive) | -0.0119 (inactive) | -0.0116 (inactive) | 0.0474 (inactive)
OCCN1CCN(CCCN2c3ccccc3Sc3ccc(C(F)(F)F)cc32)CC1 | -7.66 | 1.32 | 2.24 | 51.3 | -9.51 | 0.8 (active) | -6.33% (inactive) | 5.91% (inactive) | 0.82 (inactive) | -1.04 (inactive) and -1.87 (inactive) and -0.735 (inactive) | 0.354 (active) | 0.0357 (inactive) | -0.11 (inactive) | 0.409 (active) | 0.0662 (inactive) | 0.23 (active) | -0.0356 (inactive)
CO[C@@]1(NC(=O)Cc2cccs2)C(=O)N2C(C(=O)O)=C(COC(N)=O)CS[C@@H]21 | 10 | 0.25 | 0.94 | 27.8 | -21.4 | 1.06 (inactive) | 0.45% (inactive) | 27.7% (active) | 1.01 (inactive) | -0.58 (inactive) | -0.02 (inactive) | -0.0176 (inactive) | 0.0592 (inactive) | 0.00671 (inactive) | -0.0512 (inactive) | 0.0012 (inactive) | 0.00869 (inactive)
OC(CCN1CCCC1)(c1ccccc1)C1CCCCC1 (stereo unspecified) | 2.81 | 1.52 | 0.63 | 69.2 | 2.81 | 1.04 (inactive) | -3.18% (inactive) | -3.53% (inactive) | 1.03 (inactive) | -0.65 (inactive) | 0.131 (active) | 0.011 (inactive) | 0.00132 (inactive) | 0.0416 (inactive) | -0.0288 (inactive) | 0.068 (inactive) | -0.0137 (inactive)
Cc1ccc(C)c(OCCCC(C)(C)C(=O)O)c1 | 5.02 | -0.33 | 0.86 | 39.4 | 0.82 | 1.06 (inactive) | 0.45% (inactive) | 1.05% (inactive) | 0.96 (inactive) | 0.125 (inactive) and 0.18 (inactive) | 0.0166 (inactive) | 0.0687 (inactive) | 0.0109 (inactive) | 0.0657 (inactive) | 0.0312 (inactive) | -0.0122 (inactive) | 0.088 (inactive)
Cc1ncc([N+](=O)[O-])n1CC(C)O (stereo unspecified) |  |  |  |  |  | 1.05 (inactive) | 5.15% (inactive) | 6.83% (inactive) | 1 (inactive) | 0.59 (inactive) and 0.27 (inactive) | 0.0424 (inactive) | -0.0293 (inactive) | -0.115 (active) | 0.00616 (inactive) | -0.0048 (inactive) | -0.0387 (inactive) | 0.0129 (inactive)

From PubChem BioAssay
